According to PubChem BioAssay (NCATS):
Results filed as inconclusive are left out. Activity calls are given as the source filed them. Unless noted, the call rests on the fitted dose curve; in most records, active means well fitted curve in the direction sought with a large enough effect; inconclusive means small, poorly fitted or top-dose-only effect, or another doubt; inactive means no such curve, though single readings can be large; an effect the other way counts as inactive or inconclusive.

What was measured:
[1] = Cell Viability - BJ (AID 421; calls by dose curve;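 further: potency means the concentration at half of the fitted maximal effect; cells exposed to compound for 40 hours at 37 °C before readout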); conditions: BJ fibroblast viability, qHTS
Procedure, shortened: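 Cytotoxicity in human BJ foreskin fibroblasts is scored as loss of cellular ATP after a 40-hour exposure, measured by luciferase luminescence. Controls are DMSO and 100 uM tamoxifen.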

[2] = Cell Viability - Jurkat (AID 426;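 active means dose-dependent loss of cell ATP signal giving a full or clear fitted curve, ranked by lower potency value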;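 further: potency means the concentration at half of the fitted maximal effect; cells exposed to compound for 40 hours at 37 °C before ATP read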); conditions: qHTS
Procedure, shortened: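 Cells of the human T-cell leukemia line Jurkat (E6-1) are seeded at 5000 per well, treated with compound across a concentration range for 40 hours at 37 °C, then lysed with CellTiter-Glo; luminescence reports ATP.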

[3] = Cell Viability - Hek293 (AID 427;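 active means compounds whose dose-response curve shows a full or clear partial loss of cell viability, called from curve shape rather than a numeric limit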;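 further: potency means the concentration at half of the fitted maximal effect; cells exposed to compound for 40 hours at 37 °C before reading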); conditions: qHTS
Procedure, shortened: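 qHTS, human embryonic kidney (adenovirus-transformed) cells; 40 hr cpd, 37 °C; CellTiter-Glo ATP luminescence. Norm: DMSO = 0, 100 uM tamoxifen = 100% inhibition. Hill-fit AC50.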

[4] = Cell Viability - HepG2 (AID 433; calls by dose curve;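 further: potency means the concentration at half of the fitted maximal effect; potency for ATP loss meaning cytotoxicity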); conditions: qHTS
Procedure, shortened: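 Cytotoxicity is scored as loss of intracellular ATP in HepG2 cells exposed to compounds for 40 h. Concentration-response curves, normalized to DMSO and 100 uM tamoxifen, give AC50 values.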

[5] = Cell Viability - MRC5 (AID 434; calls by dose curve;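 further: potency means the concentration at half of the fitted maximal effect; potency reflects cytotoxicity seen as loss of intracellular ATP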); conditions: MRC5 lung fibroblast viability, qHTS
Procedure, shortened: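 AC50 values come from Hill-equation fits of intracellular ATP loss, measured by CellTiter-Glo luminescence. Normal lung fibroblasts (MRC5) had 40 hr compound treatment at 37 C, normalized between DMSO and 100 uM tamoxifen.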

[6] = Cell Viability - SK-N-SH (AID 435; calls by dose curve;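 further: potency means the concentration at half of the fitted maximal effect; compound exposure lasted 40 h at 37 °C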); conditions: SK-N-SH neuroblastoma cell viability qHTS
Procedure, shortened: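 Cells seeded at 1500 per well and incubated 5 hr at 37 °C. Compound added, then 40 hr at 37 °C. CellTiter-Glo added, 20 min at room temperature, luminescence read.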

[7] = target: Mitogen-activated protein kinase 10 (Mus musculus) (UniProt Q61831); experiment: JNK3 AlphaScreen Assay (AID 530; active means well fitted curve in either direction with a large enough effect, not every such curve was filed as active;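 further: kinase came from lysate of stimulated human HepG2 cells; signal reports phosphorylation of biotinylated GST-cJun 1-79 at Ser73 with 10 µM ATP; on the % scale 0 is the no-effect control and ±100 the full control effect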); conditions: JNK3 lysate, c-Jun phosphorylation; series mostly up to 57.1 µM
Procedure, shortened: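 qHTS titrations with 15 min compound pre-incubation before adding ATP (10 uM final). Read-out: AlphaScreen of Ser73-phosphorylated biotin-GST-cJun using HepG2 lysate JNK3 activated by IL-1β and TNFα.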

[8] = Cell Viability - N2a (AID 540); conditions: N2a mouse neuroblastoma cell viability; activity change, negative = cytotoxicity: at 92.2 µM (top of the series);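 further: cells exposed to compound for 40 h at 37 °C; plate controls were DMSO alone for no effect and tamoxifen control for full effect; nearly all actives have a fitted effect of over 45% in size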
Procedure, shortened: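 Cytotoxicity was scored as loss of cellular ATP in N2a cells, a mouse neuroblastoma line. Compounds are applied in a qHTS concentration series for 40 hr at 37 °C.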

[9] = Cell Viability - NIH 3T3 (AID 541); conditions: NIH 3T3 cell viability, qHTS; activity change, negative = cytotoxicity: at 92.2 µM (top of the series);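 further: plate controls were DMSO alone for no effect and tamoxifen positive control for full effect; nearly all actives have a fitted effect of over 25% in size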
Procedure, shortened: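 Cells seeded at 1000/well, rested 5 hr at 37 °C, then dosed and incubated 40 hr at 37 °C. CellTiter-Glo added, 20 min room temperature, luminescence read. AC50 by Hill fit.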

[10] = Cell Viability - H-4-II-E (AID 543); conditions: H-4-II-E rat hepatoma viability; series mostly up to 92.2 µM; further: on the % scale 0 is the no-effect control and ±100 the full control effect; nearly all actives have a fitted effect of over 35% in size
Procedure, shortened: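 Cells seeded at 1500 per well and rested 5 hr; compounds added; 40 hr incubation at 37 °C; CellTiter-Glo added, 20 min at room temperature; luminescence read. Hill-equation fits gave AC50.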

[11] = Cell Viability - SH-SY5Y (AID 544); conditions: SH-SY5Y neuroblastoma cell viability; viability change, negative = cytotoxic: at 92.2 µM (top of the series); further: nearly all actives have a fitted effect of over 55% in size
Procedure, shortened: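 Cells were plated at 1500 per well and allowed 5 hr at 37 °C. Compounds were added across a concentration range and incubated 40 hr at 37 °C. CellTiter-Glo was added for 20 min at room temperature before luminescence reading.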

[12] = Cell Viability - Renal Proximal Tubule (AID 545); conditions: renal proximal tubule cells viability, primary cells of rat origin; series mostly up to 91.7 µM; further: nearly all actives have a fitted effect of over 40% in size
Procedure, shortened: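 Cytotoxicity is scored as a concentration-dependent drop in cellular ATP in primary rat renal proximal tubule cells exposed for 40 hr. AC50 derives from Hill modelling.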

[13] = Cell Viability - Mesenchymal (AID 546); conditions: mesenchymal cells viability, qHTS; series mostly up to 91.7 µM;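 further: cells exposed to compound for 40 hours before reading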
Procedure, shortened: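 CellTiter-Glo luminescence (intracellular ATP, 20 min room temperature) after 40 hr compound exposure at 37 °C of 1000 glomerulus-derived human kidney mesenchymal cells/well; AC50 values obtained by fitting qHTS concentration-response data to the Hill equation.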

[14] = Cellular Toxicity (caspase-3) HepG2 (AID 654); conditions: HepG2 caspase-3 activation, luminescence; series mostly up to 92.2 µM;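 further: cells exposed to compound for 16 hours before reading; 0% = DMSO alone and 100% = caspase signal from 100 µM tamoxifen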
Procedure, shortened: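 Caspase 3/7 activation in HepG2 is measured as rising luminescence after a 16 hr treatment at 37 °C. Values are scaled between DMSO basal and 100 uM tamoxifen, and AC50 is fitted with the Hill equation.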

[15] = Cellular Toxicity (caspase-3) Jurkat (AID 655); conditions: Jurkat caspase-3 activation, luminescence; caspase-3 activation: at 92.2 µM (top of the series), DMSO = 0%, tamoxifen = 100%;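 further: cells exposed to compound for 16 h at 37 °C before reading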
Procedure, shortened: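 Caspase 3/7 activation is scored as increased luminescence in Jurkat cells cultured with compound for 16 hours in complete medium. AC50 values come from Hill fits of qHTS concentration-response data normalized to DMSO and 100 uM tamoxifen controls.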

[16] = Cellular Toxicity (caspase-3) HUV-EC-C (AID 656); conditions: HUV-EC-C cells, caspase-3 activation (apoptosis), vehicle = 0, 100 µM tamoxifen = 100%; series mostly up to 92.2 µM
Procedure, shortened: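 Read-out: luminescence proportional to caspase 3/7 activity, measured 20 min after adding Caspase-Glo 3/7 reagent. Cells (HUV-EC-C) had received compound for 16 hr at 37°C. Increases relative to DMSO and 100 uM tamoxifen gave concentration-response AC50 values.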

[17] = Cellular Toxicity (caspase-3) SHSY5Y (AID 657); conditions: SH-SY5Y caspase-3 activation, DMSO zero, 10 µM staurosporine = 100%; series mostly up to 91.7 µM;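 further: cells exposed to compound for 16 hours at 37 °C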
Procedure, shortened: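 Cells plated and incubated 5 h at 37 °C, dosed over a concentration range, incubated 16 h, then given Caspase-Glo 3/7 reagent for 1 h at room temperature before luminescence reading. Staurosporine (10 uM) defined full stimulation.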

[18] = Cellular Toxicity (caspase-3) BJ (AID 658); conditions: BJ fibroblasts, luminescence, normalized: DMSO 0%, staurosporine 100%; series mostly up to 91.7 µM
Procedure, shortened: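 Caspase-Glo 3/7 luminescence, read 1 hr after reagent at room temperature, in normal BJ fibroblasts exposed 16 hours at 37 °C. AC50 values from Hill-equation concentration-response, scaled between DMSO basal and 10 uM staurosporine as 100%.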

[19] = Cellular Toxicity (caspase-3) MRC-5 (AID 659); conditions: MRC-5 cells, luminescence, normalized: DMSO 0%, 10 µM staurosporine 100%; series mostly up to 91.7 µM
Procedure, shortened: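 Luminescent Caspase-Glo 3/7 read-out (1 h, room temperature) after a 16 h, 37 °C compound exposure of MRC-5 lung fibroblasts at 1500 cells/well. Concentration-response AC50 from Hill equation; 0% DMSO, 100% 10 uM staurosporine.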

[20] = Cell Viability - HUV-EC-C (AID 542); conditions: HUV-EC-C endothelial cell viability, qHTS; series mostly up to 92.2 µM; further: on the % scale 0 is the no-effect control and ±100 the full control effect; nearly all actives have a fitted effect of over 35% in size
Procedure, shortened: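 Cells were seeded at 1000 per well and incubated 5 hr at 37 °C before compound addition. After 40 hr at 37 °C, CellTiter-Glo reagent was added for 20 min and luminescence read. AC50 values came from Hill-equation modelling.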

CCc1ccccc1O
inactive: Potency [1] > 92 µM | Potency [2] > 92 µM | Potency [3] > 92 µM | Potency [4] > 92 µM | Potency [5] > 92 µM | Potency [6] > 92 µM | outcome [7] | activity change, negative = cytotoxicity [8] 2.33% | Potency [9] | Potency [10] | Potency [11] | Potency [12] | Potency [13] | Potency [14] | caspase-3 activation [15] 0.741% | outcome [16] | outcome [17] | outcome [18] | outcome [19]

COc1ccc(N)c(C)c1
inactive: Potency [1] > 92 µM | Potency [2] > 92 µM | Potency [3] > 92 µM | Potency [4] > 92 µM | Potency [5] > 92 µM | Potency [6] > 92 µM | outcome [7] | activity change, negative = cytotoxicity [8] 11.2% | Potency [20] | Potency [10] | Potency [11] | Potency [12] | Potency [13] | Potency [14] | caspase-3 activation [15] 0.894% | outcome [16] | outcome [17] | outcome [18] | outcome [19]

O=C1OC(=O)c2cc([N+](=O)[O-])ccc21
inactive: Potency [1] > 92 µM | Potency [2] > 92 µM | Potency [3] > 92 µM | Potency [4] > 92 µM | Potency [5] > 92 µM | Potency [6] > 92 µM | outcome [7] | activity change, negative = cytotoxicity [8] -2.26% | Potency [20] | Potency [10] | Potency [11] | Potency [13] | caspase-3 activation [15] -2.27% | outcome [16] | outcome [17] | outcome [18] | outcome [19]

CC(=O)C1(C)CC2=C(CCCC2(C)C)CC1C (stereo not drawn)
inactive: Potency [1] > 92 µM | Potency [2] > 92 µM | Potency [3] > 92 µM | Potency [4] > 92 µM | Potency [5] > 92 µM | Potency [6] > 92 µM | outcome [7] | activity change, negative = cytotoxicity [8] -8.12% | Potency [20] | Potency [10] | Potency [11] | Potency [12] | Potency [13] | Potency [14] | caspase-3 activation [15] -0.117% | outcome [16] | outcome [17] | outcome [18] | outcome [19]

BrC(Br)C(Br)Br
inactive: Potency [1] > 92 µM | Potency [2] > 92 µM | Potency [3] > 92 µM | Potency [4] > 92 µM | Potency [5] > 92 µM | Potency [6] > 92 µM | outcome [7] | activity change, negative = cytotoxicity [8] 7.56% | Potency [20] | Potency [10] | Potency [11] | Potency [12] | Potency [13] | caspase-3 activation [15] 0.993% | outcome [16] | outcome [17] | outcome [18] | outcome [19]

CO[Si](CCCNCCC[Si](OC)(OC)OC)(OC)OC
inactive: Potency [1] > 92 µM | Potency [2] > 92 µM | Potency [3] > 92 µM | Potency [4] > 92 µM | Potency [5] > 92 µM | Potency [6] > 92 µM | outcome [7] | activity change, negative = cytotoxicity [8] -27% | Potency [20] | Potency [10] | Potency [11] | Potency [13] | Potency [14] | caspase-3 activation [15] 2.91% | outcome [16] | outcome [17] | outcome [18] | outcome [19]

OC(CCl)CCl
inactive: Potency [1] > 92 µM | Potency [2] > 92 µM | Potency [3] > 92 µM | Potency [4] > 92 µM | Potency [5] > 92 µM | Potency [6] > 92 µM | outcome [7] | activity change, negative = cytotoxicity [8] -4.88% | Potency [10] | Potency [11] | Potency [12] | Potency [13] | Potency [14] | caspase-3 activation [15] 0.028% | outcome [16] | outcome [17] | outcome [18] | outcome [19]
